The text below walks through data of publication PMC4336329 (PLoS ONE, 2015).

Molecules are shown by their SMILES. Out of some 310,000 compounds screened, about 14,000 (4.5%) showed an effect of 50% or more. The effect is printed as a negative number. This excerpt belongs to a sample that is enriched for strong results.
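Note: peak tail current of the secondary pulse compared with the same well before compound.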

For the test, the target named is human ether-à-go-go-related gene (hERG) potassium channel (human, UniProt Q12809). The test is described as follows: primary screen, population patch clamp on CHO cells stably expressing hERG; higher = less effect of the substance.
Sequence of human ether-à-go-go-related gene (hERG) potassium channel (Q12809 whole entry, looked up): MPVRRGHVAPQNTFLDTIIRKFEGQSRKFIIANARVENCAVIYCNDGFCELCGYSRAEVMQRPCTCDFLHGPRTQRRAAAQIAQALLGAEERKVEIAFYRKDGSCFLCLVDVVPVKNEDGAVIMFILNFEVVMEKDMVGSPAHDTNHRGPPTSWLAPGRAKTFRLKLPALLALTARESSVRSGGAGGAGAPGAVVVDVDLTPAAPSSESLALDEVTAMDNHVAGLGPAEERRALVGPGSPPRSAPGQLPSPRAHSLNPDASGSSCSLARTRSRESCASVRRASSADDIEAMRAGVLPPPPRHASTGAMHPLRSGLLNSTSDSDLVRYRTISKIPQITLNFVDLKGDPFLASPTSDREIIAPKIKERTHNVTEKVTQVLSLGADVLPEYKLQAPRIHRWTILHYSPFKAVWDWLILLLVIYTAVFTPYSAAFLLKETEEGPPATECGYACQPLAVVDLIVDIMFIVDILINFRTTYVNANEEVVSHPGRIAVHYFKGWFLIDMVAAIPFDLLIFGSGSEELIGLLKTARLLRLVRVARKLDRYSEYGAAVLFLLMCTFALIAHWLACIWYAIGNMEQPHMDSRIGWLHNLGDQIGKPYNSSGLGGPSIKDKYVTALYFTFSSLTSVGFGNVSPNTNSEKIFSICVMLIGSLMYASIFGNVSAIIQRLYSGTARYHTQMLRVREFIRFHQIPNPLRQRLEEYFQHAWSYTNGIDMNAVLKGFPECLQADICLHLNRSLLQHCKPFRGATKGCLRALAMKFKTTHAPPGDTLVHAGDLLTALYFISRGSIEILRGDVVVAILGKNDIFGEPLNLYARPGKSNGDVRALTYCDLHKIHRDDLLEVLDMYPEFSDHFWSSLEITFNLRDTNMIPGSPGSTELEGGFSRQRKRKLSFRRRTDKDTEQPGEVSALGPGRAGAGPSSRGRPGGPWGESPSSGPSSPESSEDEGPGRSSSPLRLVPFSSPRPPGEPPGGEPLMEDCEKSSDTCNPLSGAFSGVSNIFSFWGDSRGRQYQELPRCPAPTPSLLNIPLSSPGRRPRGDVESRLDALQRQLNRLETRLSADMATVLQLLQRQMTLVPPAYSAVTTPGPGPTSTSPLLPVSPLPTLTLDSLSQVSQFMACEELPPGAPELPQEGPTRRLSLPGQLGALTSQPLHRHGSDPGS
For `Cc1nc(S/C(=C/c2ccc(-c3ccc(C(=O)O)cc3)o2)C(=O)O)n[nH]1`, the “hERG current change (%, negative = inhibition) at 10uM” value is reported as -11.4%. For the compound `Cc1cnc(NC(=O)CSc2c(Cl)cccc2Cl)s1`, the “hERG current change (%, negative = inhibition) at 10uM” value was -6.06%. For the compound `CCOC(=O)c1cc(-c2cc(OC)c(OC)c(OC)c2)nc2c1c(=O)[nH]c(=O)n2Cc1ccccc1`, the “hERG current change (%, negative = inhibition) at 10uM” value was found to be 1.34%. Turning to `Cc1cc2ncn(CC(O)COc3cccc(C(=O)O)c3)c2cc1C` (centres unmarked), the “hERG current change (%, negative = inhibition) at 10uM” value is recorded as -10.8%. The value for `O=C(/C=C/c1cccc([N+](=O)[O-])c1)NCCSCc1ccco1` was -29.5%.

Regarding `CCOC(=O)N1CCN(c2cccc(C)c2C)CC1`, the “hERG current change (%, negative = inhibition) at 10uM” value is recorded as -2.36%. As for `COCCNC(=S)N/N=C1\CC(C)CC(C)(C)C1` (centres unmarked), the “hERG current change (%, negative = inhibition) at 10uM” value is given as 6.32%. For `CCSc1nc2ccccc2n1Cc1cccc([N+](=O)[O-])c1`, the “hERG current change (%, negative = inhibition) at 10uM” value was -69.7%. The value for `CC(=O)c1cccc(NC(=O)N2CCC(c3ccc(C)cc3)C2)c1` (centres unmarked) was -13.8%. Consider `CN(C)CCN(C(=O)C1=COCCO1)c1nc2ccc(F)cc2s1.Cl`, for which the “hERG current change (%, negative = inhibition) at 10uM” value was -73%. Consider `CC(C)CN(C(=O)c1ccc([N+](=O)[O-])s1)c1c(N)n(Cc2ccccc2)c(=O)[nH]c1=O`, for which the “hERG current change (%, negative = inhibition) at 10uM” value was 10.3%.

For `CC(=O)c1c(N)n(C)c(=O)n(C)c1=O`, the “hERG current change (%, negative = inhibition) at 10uM” value came out at -4.24%. For `COc1ccc(S(=O)(=O)NCc2ccncc2)cc1NC(=O)c1ccc(Cl)cc1`, the “hERG current change (%, negative = inhibition) at 10uM” value is -67.4%. Take `COc1ccccc1C1C(C(=O)c2sc(C)nc2C)=C(O)C(=O)N1CCN1CCOCC1` (centres unmarked): the “hERG current change (%, negative = inhibition) at 10uM” value stood at 4.26%.

In the case of `O=C(COC(=O)CC1Sc2ccccc2NC1=O)NCc1ccccc1` (centres unmarked), the “hERG current change (%, negative = inhibition) at 10uM” value is -21.4%. In the case of `Cc1ccc(-c2nnc(N3CCN(C(=O)CN4CCOCC4)CC3)c3ccccc23)cc1`, the “hERG current change (%, negative = inhibition) at 10uM” value was -31.5%. For `Cn1cc(S(=O)(=O)N2CCCC2)cc1C(=O)NCCc1ccccc1`, the “hERG current change (%, negative = inhibition) at 10uM” value is listed as -2.66%. As to `COc1nnc(-c2ccc(C)c(S(=O)(=O)NC(C)C)c2)c2ccccc12`, the “hERG current change (%, negative = inhibition) at 10uM” value is -52.8%.

For the compound `CCOc1cc(CNCCc2ccc(S(N)(=O)=O)cc2)cc(Cl)c1OCc1ccccc1.Cl`, the “hERG current change (%, negative = inhibition) at 10uM” value is reported as -70.7%. The value for `Cc1ccc(C(=O)N[C@H](C(=O)Nc2sccc2C(N)=O)C(C)C)cc1` was 5.47%; that for `CCN1CCN(CCCNC(=O)c2ccc3c(c2)N(Cc2ccccc2)CCS3)CC1` was -39.3%. The value for `CCCC(=O)Nc1nc2nc(C)cc(=O)n2[nH]1` was 1.2%; that for `CCN1CCCC1CN(Cc1cc2cc(OC)ccc2[nH]c1=O)C(=O)NCc1ccccc1` (centres unmarked) was -46.4%.
